This passage reports survival results from PubChem BioAssay AID463173 (ICCB-Longwood Screening Facility, Harvard Medical School, 2010).

Out of some 52,000 compounds screened, about 4,300 (8.3%) were called active. Many of the other results were omitted from the sample, so actives are more common in it than they were. Values without a mark were called inactive. No stated cut-off is given here; in the data, active means survival mostly below about 52% (no sharp cut-off); inactive means mostly above about 56%.

The assay concerns DeltatarO mutant. The assay is described as follows: growth inhibition of S. aureus wild type versus tarO mutant, primary screen, teichoic acid synthesis inhibitors, RN4220, OD600 (AID 463173). The conditions noted are these: OD600, 18 h, active compounds read low, screened at 18.75 µg/mL (by protocol).
Take `Cc1ccc(CN(Cc2ccco2)C(=O)COc2cc(C)c(Cl)c(C)c2)cc1`: the survival was 58%.
For the compound `Cc1cccc(Nc2nc(-c3ccccc3)c3cc(C)ccc3n2)c1`, the survival was 3% (active).
As to `CCc1ccccc1NC(=O)CN(c1ccc(OC)cc1)S(=O)(=O)c1c(C)n[nH]c1C`, the survival was 74%.
For the compound `COc1ccc(NC(=O)c2ccco2)cc1NC(=O)COc1ccc(C)c(C)c1`, the survival is 49%.
As to `CCOc1ccc(-c2cc(C)n3nc(C(=O)Nc4cc(Cl)ccc4O)cc3n2)cc1`, the survival is 62%.
As for `Cc1cc(C)c2c(=O)cc(C(=O)Nc3nc4ccc(F)cc4s3)oc2c1`, the survival was 61%.
For the compound `COc1cc2nc(NCc3ccc(C)cc3)n3nc(-c4ccccc4)nc3c2cc1OC`, the survival was 61%.
Take `Cc1ccc(S(=O)(=O)C2(C(=O)Nc3ccc(C)c(Cl)c3)CC2)cc1`: the survival is 21%.
In the case of `Brc1cccc(-c2cnn3c(-c4ccccc4)cc(-c4ccccc4)nc23)c1` it was 74%; in that of `CCn1c(C(=O)NCc2ccccc2C)cc2oc3ccccc3c21`, 14% (active); in that of `COc1ccc(-c2nnc(SCC(=O)Nc3ccc(Cl)cc3)s2)cc1`, 84%.
Take `COc1ccc(Nc2cc(C(=O)NCc3ccccc3)c3ccccc3n2)cc1`: the survival is 97%.
Under `Cc1ccccc1Cn1cnc2ccccc21` stands 77%; under `Cc1cc(F)ccc1-n1nnc(C(N)=O)c1C`, 76%.
Turning to `Cc1ccccc1CN1C(=O)c2ccccc2Sc2ccc(C(=O)NCCc3ccccc3)cc21`, the survival is 101%.
Consider `COc1ccc(CNC(=O)c2cc3cc4ccc(C)cc4nc3o2)cc1`, for which the survival is 74%.
On to `CCOC(=O)c1cnc2ccc(OC(F)(F)F)cc2c1Nc1ccccc1C(=O)O`, for which the survival is 37% (active).
Turning to `Cc1ccc(NC(=O)CCn2nc(C)c3c(C)n(-c4ccccc4)nc3c2=O)cc1Cl`, the survival was 117%.
For the compound `CCOC(=O)c1cnc2c(OC)cccc2c1Nc1cccc(O)c1`, the survival was 61%.
In the case of `CCCCOc1ccc(Cn2c(=O)oc3ccccc32)cc1` it was 127%; in that of `Cc1nc2ccc(S(=O)(=O)CCC(=O)Nc3ccc(C(C)C)cc3)cc2s1`, 50%.
Take `CCOc1ccccc1CNCc1cccn1-c1nnc(N2CCN(c3ccccc3)CC2)s1`: the survival was 47% (active).
Consider `O=C(Nc1cccc(F)c1)c1ccc2oc(=O)n(Cc3ccccc3)c2c1`, for which the survival was 70%.
With `COc1ccccc1NC(=O)CN(c1cc(C)cc(C)c1)S(=O)(=O)c1c(C)[nH]c(=O)[nH]c1=O`, the survival is 118%.
On to `Cc1ccc(C)c(Cn2c(=O)n(CCCC(=O)NCc3ccc4c(c3)OCO4)c(=O)c3sccc32)c1`, for which the survival was 74%.
For the compound `CC(C)(C)c1ccc(C(=O)N2CCC(c3noc(-c4ccc(S(=O)(=O)N5CCCC5)cc4)n3)CC2)cc1`, the survival was 89%.
Turning to `Cc1cccc(OCCn2c(-c3ccc(Cl)cc3)nc3ccccc3c2=O)c1C`, the survival is 77%.
Under `CN(Cc1ccccc1)c1ccc(-c2nc(-c3ccccc3)no2)cc1[N+](=O)[O-]` stands 69%.
As to `O=C(CCn1cnc2onc(-c3ccc(F)cc3)c2c1=O)N1CCN(c2ccccc2F)CC1`, the survival was -4% (active).
For `N#Cc1c(N)sc2c1CCCC2`, the survival is 103%.
Take `CCc1ccc2[nH]c(=O)c(C(c3nnnn3C(C)(C)C)N3CCc4ccccc43)cc2c1` (stereo unspecified): the survival is 96%.
Consider `CCN(c1ccc(OC)cc1)S(=O)(=O)c1nnc(NC(=O)c2ccccc2C)s1`, for which the survival was 37% (active).
For the compound `Cc1cccc(N2CCN(c3ncnc4onc(C)c34)CC2C)c1` (stereo unspecified), the survival was 77%.
Turning to `CCOc1ccc(C(=O)Nc2ccc(-c3nc4cc(C(C)C)ccc4o3)cc2)cc1Cl`, the survival was 65%.
As to `Cc1cccc(C)c1Nc1c(-c2ccc(O)cc2)nc2sccn12`, the survival was 28% (active).
In the case of `C=CCn1c(C(=O)OCC)cc2oc(C)cc21`, the survival is 119%.
As to `COc1cccc(C(=O)c2cn(CC(=O)Nc3cccc(C)c3C)c3nc(C)ccc3c2=O)c1`, the survival was 67%.
In the case of `CC(C)(C)OC(=O)N1CCC(c2c(C(=O)NC3CCCCC3)cnn2-c2ccc(F)cc2F)CC1` it was 76%; in that of `COc1ccc(-c2cc(C)no2)cc1S(=O)(=O)N1CCOc2ccc(Cl)cc21`, 92%.
Take `CCCCCn1c(CNC(=O)c2ccccc2)nc2ccccc21`: the survival was 67%.
For the compound `CSc1ccc(CCNC(=O)c2ccc3c(c2)nc2n3CCCCC2)cc1`, the survival is 82%.
Turning to `O=C1CCSC2(C(=O)N(Cc3ccc(F)cc3)c3ccccc32)N1c1ccccc1` (stereo unspecified), the survival is 78%.
In the case of `COc1ccc(N(Cc2cccs2)C(=O)COc2ccc(C(C)C)cc2)cc1`, the survival is 80%.
In the case of `CCN(Cc1nc(-c2cccc(C)c2)no1)S(=O)(=O)c1ccc(C)cc1`, the survival was 43% (active).
Take `Cc1ccc2c(c1)N(CCC(=O)NCc1ccccc1Cl)C(=O)CO2`: the survival is 40% (active).
In the case of `Cn1nnnc1SCCNCc1ccccc1OCc1ccc(Cl)cc1Cl` it was 63%.
Take `COCCCn1c(SCC(=O)Nc2ccccc2OC)nc2c(sc3ccccc32)c1=O`: the survival was 77%.
Turning to `COc1ccc(-n2ccnc2SCC(=O)Nc2cccc(OC)c2)cc1`, the survival is 98%.
On to `Cc1ccccc1NC(=O)CSC1=Nc2ccccc2C2=NC(CCC(=O)NCc3ccccc3)C(=O)N12` (stereo unspecified), for which the survival is 89%.
Regarding `O=C(NCCSCc1cccc(Cl)c1)C1CCN(S(=O)(=O)Cc2ccccc2)CC1`, the survival was 63%.
As to `Cc1ccccc1C(=O)N1CCC(C(=O)Nc2ccc(F)cc2F)CC1`, the survival was 67%.
As for `Cc1[nH]c2ccccc2c1C1(O)C(=O)N(Cc2ccccc2)c2ccc(Br)cc21` (stereo unspecified), the survival is 3% (active).
For `COc1cccc(CNC(=O)Cn2c(SCC(=O)Nc3ccc(F)cc3)nc3ccccc32)c1`, the survival is 8% (active).
Regarding `COc1ccccc1OCC(=O)NC1CC(=O)N(c2ccc3c(c2)OCCO3)C1` (stereo unspecified), the survival is 67%.
In the case of `COc1ccc(C(=O)N2CCC(c3ccncc3)CC2)cc1OC` it was -5% (active); in that of `CCOC(=O)c1cc2c(=O)n3ccccc3nc2n(CC(C)C)c1=NC(=O)COc1ccc(Cl)cc1`, 136%.
`CCOc1ccc(-c2cc(C(=O)OC)on2)cc1`: the survival is 55%.
Under `O=C(Cn1c(=O)n(-c2ccc(Cl)cc2)c(=O)c2c3c(sc21)CCCCC3)Nc1cccc(Cl)c1` stands 84%; under `O=C(Nc1ccccc1)c1cc2sccc2n1Cc1ccccc1`, 87%.
As to `Cn1c(=O)n(C)c2cc(NS(=O)(=O)c3ccc(C(C)(C)C)cc3)c(NCc3ccccc3)cc21`, the survival was 43% (active).
In the case of `COc1ccc(S(=O)(=O)N2CCN(c3ccccc3OC)CC2)cc1-c1noc(C)n1`, the survival is 110%.
